Measured values taken from PubChem BioAssay (NCATS).
Inconclusive results are not listed. Unmarked numbers belong to inactive results. Active and inactive are the calls of the source. The call rests on the fitted dose curve; in most records, active means well fitted cell-killing curve with a large enough effect; inconclusive means small, poorly fitted or top-dose-only effect, or effect the other way; inactive means flat fitted curve, though single readings scatter.

Each compound was assayed on SKOV3 (assay: Primary qHTS to identify gynecologic anti-cancer compounds using libraries of approved drugs and bioactive compounds (AID 1345084; further: nearly all actives have a fitted effect of over 55% in size)). Conditions: Gynecologic cancer cell panel viability, ATPlite luminescence, 48 h; series mostly up to 57.5 µM; activity change, negative = cytotoxicity: at the top concentration.
Summary of the method: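 Cell viability after 48 h drug treatment, ATPlite luminescence readout; five doses.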
On the % scale 0 is the no-effect control and ±100 the full control effect; potency means the concentration at half of the fitted maximal effect.

| Structure (SMILES) | Potency | activity change, negative = cytotoxicity |
| --- | --- | --- |
| Cc1cc(Nc2ccc(NC(=O)c3ccc(Nc4ccnc5ccccc45)cc3)cc2)nc(N)n1 | 3.98 µM (active) |  |
| CC(=O)OC1C[C@]2(C)C(O)CC(C)=C[C@H](OC(=O)c3ccc(O)cc3)C2[C@]1(O)C(C)C (stereo partly drawn) |  | -3.41% [at 25.3 µM] |
| C=C(CO)C12OC1C1(C)C(=CC2=O)C(O)C(O)CC1C (stereo not drawn) |  | 33.7% |
| COC1CC(O[C@H]2CC[C@@]3(C)C(CCC4C3[C@H](OC(C)=O)[C@@H](OC(=O)/C=C/c3ccccc3)[C@]3(C)C(C(C)=O)CC[C@]43O)C2)OC(C)C1OC1CC(OC)C(OC2CC(OC)C(OC3OC(C)C(OC4OC(CO)C(O)C(O)C4O)C(OC)C3O)C(C)O2)C(C)O1 (stereo partly drawn) |  | -2.84% [at 6.55 µM] |
| CC1(C)CC[C@]2(C(=O)O)[C@H](O)C[C@]3(C)C(=CCC4[C@@]5(C)CC[C@H](O[C@@H]6O[C@H](CO[C@@H]7OC[C@H](O)[C@H](O)[C@H]7O[C@@H]7OC[C@@H](O)[C@H](O)[C@H]7O)[C@@H](O)[C@H](O)[C@H]6O[C@@H]6O[C@H](CO)[C@@H](O)[C@H](O)[C@H]6O)C(C)(C)C5CC[C@]43C)[C@@H]2C1 (stereo partly drawn) |  | 21.8% [at 11.6 µM] |
| C/C=C1\[C@H](OC2OC(COC3OC(CO)C(O)C(O)C3O)C(O)C(O)C2O)OC=C(C(=O)OC)[C@H]1CC(=O)OCCc1ccc(O)cc1 (stereo partly drawn) |  | 4.57% [at 25.3 µM] |
| CC1(C)CC[C@]2(C(=O)OC3OC(CO)C(O)C(O)C3O)CC[C@]3(C)C(=CCC4[C@@]5(C)CC[C@H](OC6OC(C(=O)O)C(O)C(OC7OC(CO)C(O)C(O)C7O)C6O)C(C)(C)C5CC[C@]43C)C2C1 (stereo partly drawn) |  | -1.26% [at 11.6 µM] |
| CC1(C)CC[C@]2(C(=O)O[C@@H]3O[C@H](CO)[C@@H](O)[C@H](O)[C@H]3O)CC[C@]3(C)C(=CCC4[C@@]5(C)CC[C@H](O[C@@H]6O[C@H](C(=O)O)[C@@H](O)[C@H](O)[C@H]6O)C(C)(C)C5CC[C@]43C)C2C1 (stereo partly drawn) |  | 0% [at 11.6 µM] |
| CN(C)CCn1cc(S(=O)(=O)c2cccc(F)c2)c2cccnc21 |  | -13.3% |
| CC1=C(C(=O)O)/C(=C\CO[C@@H]2O[C@H](CO)[C@@H](O)[C@H](O)[C@H]2O)C(OC(=O)/C=C/c2ccc(O)cc2)C1 (stereo partly drawn) |  | 6.11% [at 25.3 µM] |
| C[C@H](NC(c1cccc(C[P+](=O)O)c1)[C@H](C)O)c1ccc(Cl)c(Cl)c1 (stereo partly drawn) |  | 11.7% |
| C=C[C@H]1[C@H](O[C@@H]2O[C@H](CO)[C@@H](O)[C@H](O)[C@H]2O)OC=C(C(=O)OC)[C@H]1C[C@@H]1c2cc(O)c(O)cc2CCN1C(C)=O |  | 0% [at 25.3 µM] |
| C=CC(C)(C)c1[nH]c2ccccc2c1C[C@@H]1NC(=O)[C@H](Cc2c[nH]c3ccccc23)NC1=O |  | 0% [at 25.3 µM] |
| C=C1C(=O)O[C@@H]2/C=C(\C)C(=O)/C=C/[C@](C)(O)C[C@@H](OC(=O)C(C)C)[C@@H]12 | 5.62 µM (active) |  |
| O=C(Nc1ccc(-c2ccncc2)cc1)N[C@H](CO)c1ccccc1 |  | 18% |
| CC[C@@](C)(Nc1ccnc(-c2c[nH]c3ncccc23)n1)C(=O)NCC(F)(F)F |  | 21.8% |
| COC(=O)CCC(=O)OC[C@]1(C)CCC[C@@]2(C)C3CC[C@]4(C)C=CC3(CCC12)C4 (stereo partly drawn) |  | -3.67% [at 25.3 µM] |
| C=C1CCC2C(C)(C)C(O)CCC2(C)C1CCC(C)CCO (stereo not drawn) |  | 3.83% [at 38.5 µM] |
| C[C@@H]1O[C@@H](O[C@H]2[C@H](O)[C@@H](C(=O)O)O[C@@H](O[C@H]3CC[C@@]4(C)C(CC[C@]5(C)C4CC=C4C6CC(C)(C)CC[C@]6(C(=O)O)CC[C@]45C)C3(C)C)[C@@H]2O[C@@H]2OC[C@@H](O)[C@H](O)[C@H]2O)[C@H](O)[C@H](O)[C@H]1O (stereo partly drawn) |  | -0.245% [at 11.6 µM] |
| O=C(O)CC(=O)OC[C@H]1O[C@@H](Oc2ccc3c(c2)OC[C@H]2c4cc5c(cc4O[C@@H]32)OCO5)[C@H](O)[C@@H](O)[C@@H]1O |  | 0% [at 25.3 µM] |
| C[C@@H]1O[C@@H](O[C@H]2[C@H](O)[C@@H](O[C@@H]3O[C@H](CO)[C@@H](O)[C@H](O[C@@H]4O[C@H](CO)[C@@H](O)[C@H](O)[C@H]4O)[C@H]3O)[C@H](O[C@H]3CC[C@@]4(C)C(=CC[C@@H]5C4CC[C@@]4(C)C5C[C@@H]5OC6(CC[C@@](C)(CO[C@@H]7O[C@H](CO)[C@@H](O)[C@H](O)[C@H]7O)O6)[C@@H](C)[C@@H]54)C3)O[C@@H]2CO)[C@H](O)[C@H](O)[C@H]1OC1OC(CO)C(O)C(O)C1O (stereo partly drawn) |  | -3.09% [at 6.55 µM] |
| C[C@@H]1[C@H]2[C@H](O[C@@H]3O[C@H](CO)[C@@H](O)[C@H](O)[C@H]3O)OC=C(C(=O)O)[C@H]2C[C@@H]1O |  | 3.38% [at 38.5 µM] |
| CC(C)(F)C[C@@H](N[C@@H](c1ccc(-c2ccc(S(C)(=O)=O)cc2)cc1)C(F)(F)F)C(=O)NC1(C#N)CC1 |  | 7.18% |
| CC1=CC2/C=C(\C)CC[C@@H](O)[C@@H](O)[C@@H]3O[C@@H]3C(=O)[C@]23C(=O)N[C@@H](CC(C)C)[C@@H]3[C@@H]1C (stereo partly drawn) |  | -4.25% [at 25.3 µM] |
| Cc1ccc(-c2c(C(=O)CF)n(CCCO)c3ncnc(N)c23)cc1 |  | -6.95% |
| C=C1C(O)C[C@@H]2C(C(=O)O)=CO[C@@H](O[C@@H]3O[C@H](CO)[C@@H](O)[C@H](O)[C@H]3OC(=O)c3ccc(O)cc3)[C@H]12 (stereo partly drawn) |  | 29.8% [at 25.3 µM] |
| Cc1ccc(F)cc1C(=O)Nc1ccc(C(=O)N2Cc3cccn3Cc3ccccc32)c(Cl)c1 |  | -24.7% |
| O=C(CCc1ccccc1)N1CCC(O)(Cn2cnc3cc(Cl)ccc3c2=O)CC1 |  | 0% |
